# Test results from PubChem BioAssay (NCATS).
# Results filed as inconclusive are left out. Entries that show only a call come without a potency. Active and inactive are the calls of the source. The call rests on the fitted dose curve; in most records, active means well fitted curve in the direction sought with a large enough effect; inconclusive means small, poorly fitted or top-dose-only effect, or another doubt; inactive means no such curve, though single readings can be large; an effect the other way counts as inactive or inconclusive.
# Key:
# [1] = qHTS of pediatric cancer cell lines to identify multiple opportunities for drug repurposing: Primary screen for SK-N-SH cells (AID 1347098); further: nearly all actives have a fitted effect of over 65% in size; further: potency means the concentration at half of the fitted maximal effect
# In short: (§1)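 Cells (500-1,000/well) rested 5 h, then received compounds for 48 h; metabolically active cells were measured by CellTiter-Glo luminescence. Final concentrations spanned up to 46 µM (MIPE, 11-point) or 0.59 nM-46 µM (NPC, 8-point) in primary screens, 11-point in follow-ups.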
# [2] = qHTS of pediatric cancer cell lines to identify multiple opportunities for drug repurposing: Primary screen for LAN-5 cells (AID 1347100); further: potency means the concentration at half of the fitted maximal effect
# In short: as §1
# [3] = qHTS of pediatric cancer cell lines to identify multiple opportunities for drug repurposing: Primary screen for BT-12 cells (AID 1347101); further: nearly all actives have a fitted effect of over 25% in size; further: potency means the concentration at half of the fitted maximal effect
# In short: as §1
# [4] = qHTS of pediatric cancer cell lines to identify multiple opportunities for drug repurposing: Primary screen for RD cells (AID 1347104); further: nearly all actives have a fitted effect of over 55% in size; further: potency means the concentration at half of the fitted maximal effect
# In short: (§2)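 Quantitative HTS format: each compound titrated (MIPE 11 points from 0.78 nM, NPC 8 points from 0.59 nM) onto cells plated 5 hours earlier. After 48 h at 37 degrees C, CellTiter-Glo luminescence was recorded.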
# [5] = qHTS of pediatric cancer cell lines to identify multiple opportunities for drug repurposing: Confirmatory screen for NB1643 cells (AID 1347109); further: nearly all actives have a fitted effect of over 45% in size; further: potency means the concentration at half of the fitted maximal effect
# In short: as §1
# [6] = qHTS of pediatric cancer cell lines to identify multiple opportunities for drug repurposing: Confirmatory screen for A673 cells (AID 1347110);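 further: cells exposed to compound for 48 h before the viability read; nearly all actives have a fitted effect of over 65% in size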; further: potency means the concentration at half of the fitted maximal effect
# In short: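 A673 cells seeded at 500-1,000 cells/well, rested 5 h, then dosed; primary MIPE 11-point (0.78 nM to 46 µM), NPC (0.59 nM to 46 µM); confirmatory 11-point. CellTiter-Glo luminescence after 48 h.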
# [7] = qHTS of pediatric cancer cell lines to identify multiple opportunities for drug repurposing: Confirmatory screen for SK-N-MC cells (AID 1347111);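 further: potency means the concentration at half of the fitted maximal effect; cells exposed to compound for 48 h before the readout; nearly all actives have a fitted effect of over 70% in size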
# In short: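 Seed 500-1,000 cells/well; rest 5 h at 37 degrees C. Pin-transfer compounds, 11-point titration. Incubate 48 h. Add CellTiter-Glo, 15 min RT, read luminescence.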
# [8] = qHTS of pediatric cancer cell lines to identify multiple opportunities for drug repurposing: Confirmatory screen for BT-12 cells (AID 1347112); further: potency means the concentration at half of the fitted maximal effect; nearly all actives have a fitted effect of over 55% in size
# In short: as §1
# [9] = qHTS of pediatric cancer cell lines to identify multiple opportunities for drug repurposing: Confirmatory screen for LAN-5 cells (AID 1347113); further: nearly all actives have a fitted effect of over 65% in size; further: potency means the concentration at half of the fitted maximal effect
# In short: as §1
# [10] = qHTS of pediatric cancer cell lines to identify multiple opportunities for drug repurposing: Confirmatory screen for NB-EBc1 cells (AID 1347115);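 further: cells exposed to compound for 48 h before the viability read; nearly all actives have a fitted effect of over 45% in size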; further: potency means the concentration at half of the fitted maximal effect
# In short: as §1
# [11] = qHTS of pediatric cancer cell lines to identify multiple opportunities for drug repurposing: Confirmatory screen for SJ-GBM2 cells (AID 1347116); further: nearly all actives have a fitted effect of over 60% in size; further: potency means the concentration at half of the fitted maximal effect
# In short: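 Viability measured as metabolically active cells via CellTiter-Glo luminescence following 48 hours of compound exposure, 11-point dilutions in confirmatory testing. 500-1,000 cells/well plated 5 hours before dosing; controls were DMSO and 2.3 µM bortezomib.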
# [12] = qHTS of pediatric cancer cell lines to identify multiple opportunities for drug repurposing: Confirmatory screen for BT-37 cells (AID 1347117); further: potency means the concentration at half of the fitted maximal effect; nearly all actives have a fitted effect of over 55% in size
# In short: as §1
# [13] = qHTS of pediatric cancer cell lines to identify multiple opportunities for drug repurposing: Primary screen for NB1643 cells (AID 1347099); further: nearly all actives have a fitted effect of over 50% in size; further: potency means the concentration at half of the fitted maximal effect
# In short: as §2
# [14] = qHTS of pediatric cancer cell lines to identify multiple opportunities for drug repurposing: Primary screen for Rh18 cells (AID 1347102); further: nearly all actives have a fitted effect of over 65% in size; further: potency means the concentration at half of the fitted maximal effect
# In short: as §1
# [15] = qHTS of pediatric cancer cell lines to identify multiple opportunities for drug repurposing: Primary screen for OHS-50 cells (AID 1347103); further: nearly all actives have a fitted effect of over 40% in size; further: potency means the concentration at half of the fitted maximal effect
# In short: as §1
# [16] = qHTS of pediatric cancer cell lines to identify multiple opportunities for drug repurposing: Primary screen for MG 63 (6-TG R) cells (AID 1347105); further: nearly all actives have a fitted effect of over 50% in size
# In short: as §2
# [17] = qHTS of pediatric cancer cell lines to identify multiple opportunities for drug repurposing: Primary screen for control Hh wild type fibroblast cells (AID 1347106); further: nearly all actives have a fitted effect of over 55% in size; further: potency means the concentration at half of the fitted maximal effect
# In short: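 Viability after 48 h compound treatment at 37C, 500-1,000 cells/well, read as ATP luminescence with CellTiter-Glo. Primary screens used 11-point (MIPE, 0.78 nM-46 µM) or 8-point (NPC, 0.59 nM-46 µM) final concentrations; follow-up screens used 11-point dilutions.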
# [18] = qHTS of pediatric cancer cell lines to identify multiple opportunities for drug repurposing: Primary screen for Rh30 cells (AID 1347107); further: series mostly up to about 46 µM; nearly all actives have a fitted effect of over 75% in size
# In short: as §1
# [19] = qHTS of pediatric cancer cell lines to identify multiple opportunities for drug repurposing: Primary screen for Rh41 cells (AID 1347108); further: nearly all actives have a fitted effect of over 70% in size; further: potency means the concentration at half of the fitted maximal effect
# In short: as §2
smiles,measurement,setting,value
Nc1ccc2cc3ccc(N)cc3nc2c1,Potency,[1],7.7 µM (active)
same,Potency,[2],4.22 µM (active)
same,Potency,[3],7.77 µM (active)
same,Potency,[4],21.1 µM (active)
same,Potency,[5],7.37 µM (active)
same,Potency,[6],7.37 µM (active)
same,Potency,[7],8.27 µM (active)
same,Potency,[8],16.5 µM (active)
same,Potency,[9],8.27 µM (active)
same,Potency,[10],13.1 µM (active)
same,Potency,[11],5.85 µM (active)
same,Potency,[12],11.7 µM (active)
C#CC(C)(CC)OC(=O)c1ccccc1C(=O)O (stereo not given),Potency,[1],inactive
same,Potency,[13],inactive
same,Potency,[3],inactive
same,Potency,[14],inactive
same,Potency,[15],inactive
same,Potency,[4],inactive
same,Potency,[16],inactive
same,Potency,[17],inactive
same,Potency,[18],inactive
same,Potency,[19],inactive
O=C(c1ccco1)N1CCNCC1,Potency,[1],inactive
same,Potency,[13],inactive
same,Potency,[2],inactive
same,Potency,[3],inactive
same,Potency,[15],inactive
same,Potency,[4],inactive
same,Potency,[16],inactive
same,Potency,[17],inactive
same,Potency,[18],inactive
same,Potency,[19],inactive
Nc1ccc(O)cc1,Potency,[1],inactive
same,Potency,[2],15 µM (active)
same,Potency,[3],inactive
same,Potency,[14],inactive
same,Potency,[4],inactive
same,Potency,[16],inactive
same,Potency,[17],inactive
same,Potency,[18],inactive
same,Potency,[19],inactive
C[C@@]12CCC[C@H]1[C@@H]1CC[C@H]3C[C@@H](O)CC[C@]3(C)[C@H]1CC2,Potency,[1],inactive
same,Potency,[13],inactive
same,Potency,[2],inactive
same,Potency,[14],inactive
same,Potency,[4],inactive
same,Potency,[17],inactive
same,Potency,[18],inactive
same,Potency,[19],inactive
CC(C)=CCNc1ncnc2c1ncn2[C@@H]1O[C@H](CO)[C@@H](O)[C@H]1O,Potency,[1],5.45 µM (active)
same,Potency,[13],5.31 µM (active)
same,Potency,[2],5.96 µM (active)
same,Potency,[4],13.3 µM (active)
same,Potency,[17],8.41 µM (active)
same,Potency,[19],6.68 µM (active)
CCN1CCN(c2cc(-c3ccc(F)cc3)c3c(n2)CCCCCC3)CC1,Potency,[1],inactive
same,Potency,[2],inactive
same,Potency,[3],inactive
same,Potency,[14],inactive
same,Potency,[4],inactive
same,Potency,[16],inactive
same,Potency,[17],inactive
same,Potency,[18],inactive
same,Potency,[19],inactive
CNC(=O)c1c(I)c(NC(C)=O)c(I)c(C(=O)O)c1I,Potency,[1],inactive
same,Potency,[13],inactive
same,Potency,[3],inactive
same,Potency,[14],inactive
same,Potency,[15],inactive
same,Potency,[4],inactive
same,Potency,[17],inactive
same,Potency,[18],inactive
same,Potency,[19],inactive
CCCCCOc1ccccc1/C(=C\SC)n1ccnc1,Potency,[1],inactive
same,Potency,[2],inactive
same,Potency,[14],inactive
same,Potency,[16],inactive
same,Potency,[18],inactive
CCCC(=O)O[C@]1(C(=O)CC)CC[C@H]2[C@@H]3CCC4=CC(=O)CC[C@]4(C)[C@H]3[C@@H](O)C[C@@]21C,Potency,[1],inactive
same,Potency,[2],inactive
same,Potency,[3],inactive
same,Potency,[14],inactive
same,Potency,[4],inactive
same,Potency,[16],inactive
same,Potency,[17],inactive
C[C@@H]1CCC[C@H](C)N1CCCC(O)(c1ccccc1)c1ccccn1 (stereo not given in full),Potency,[1],inactive
same,Potency,[2],inactive
same,Potency,[3],inactive
same,Potency,[14],inactive
same,Potency,[15],inactive
same,Potency,[4],inactive
same,Potency,[16],inactive
same,Potency,[17],inactive
same,Potency,[19],inactive
CC(=O)OC/C=C(C)/C=C/C=C(C)/C=C/C1=C(C)CCCC1(C)C,Potency,[1],inactive
same,Potency,[13],inactive
same,Potency,[2],inactive
same,Potency,[14],inactive
same,Potency,[15],inactive
same,Potency,[4],inactive
same,Potency,[16],inactive
same,Potency,[17],inactive
CCOC(=O)c1ccc(O)c(O)c1,Potency,[1],inactive
same,Potency,[13],inactive
same,Potency,[14],inactive
same,Potency,[4],inactive
same,Potency,[16],inactive
same,Potency,[17],inactive
same,Potency,[18],inactive
same,Potency,[19],inactive
Cc1cccc(N(C)C(=S)Oc2ccc3c(c2)C2CCC3C2)c1 (stereo not given),Potency,[1],inactive
same,Potency,[2],inactive
same,Potency,[16],inactive
same,Potency,[17],inactive
same,Potency,[18],inactive
same,Potency,[19],inactive
O=C1OC2(c3ccccc31)c1cc(I)c(O)c(I)c1Oc1c2cc(I)c(O)c1I,Potency,[1],inactive
same,Potency,[2],inactive
same,Potency,[4],inactive
same,Potency,[16],inactive
same,Potency,[17],inactive
same,Potency,[19],inactive
CCOC(=O)c1ccc(OCCN2C[C@H](O)[C@@H](O)[C@H](O)[C@H]2CO)cc1,Potency,[1],inactive
same,Potency,[2],inactive
same,Potency,[3],inactive
same,Potency,[14],inactive
same,Potency,[15],inactive
same,Potency,[4],inactive
same,Potency,[16],inactive
same,Potency,[17],inactive
same,Potency,[18],inactive
same,Potency,[19],inactive
COC(=O)CCCCC(CCSS/C(CCO)=C(\C)N(C=O)Cc1cnc(C)nc1N)SC(C)=O (stereo not given),Potency,[1],inactive
same,Potency,[13],inactive
same,Potency,[3],inactive
same,Potency,[15],inactive
same,Potency,[4],inactive
same,Potency,[16],inactive
same,Potency,[17],inactive
same,Potency,[19],inactive
CCC1(c2cnc[nH]2)Cc2ccccc2C1,Potency,[1],inactive
same,Potency,[2],inactive
same,Potency,[3],inactive
same,Potency,[14],inactive
same,Potency,[4],inactive
same,Potency,[16],inactive
same,Potency,[17],inactive
same,Potency,[18],inactive
same,Potency,[19],inactive
same,Potency,[6],inactive
same,Potency,[7],3.29 µM (active)
same,Potency,[9],inactive
same,Potency,[10],20.8 µM (active)
same,Potency,[11],inactive
same,Potency,[12],10.4 µM (active)
OC(CCCN1CCCCC1)(c1ccccc1)c1ccccc1,Potency,[1],inactive
same,Potency,[2],inactive
same,Potency,[14],inactive
same,Potency,[4],inactive
same,Potency,[16],inactive
same,Potency,[17],inactive
same,Potency,[18],inactive
same,Potency,[19],inactive
CCCC(=O)O[C@]1(C(=O)CCl)[C@@H](C)C[C@H]2[C@@H]3CCC4=CC(=O)C=C[C@]4(C)[C@@]3(F)C(=O)C[C@@]21C,Potency,[1],inactive
same,Potency,[13],inactive
same,Potency,[16],inactive
same,Potency,[17],inactive
same,Potency,[18],inactive
same,Potency,[5],inactive
same,Potency,[6],inactive
same,Potency,[7],14.7 µM (active)
same,Potency,[9],inactive
Cc1ccc(Cl)c(OCC(O)CNC(C)(C)C)c1 (stereo not given),Potency,[1],inactive
same,Potency,[13],inactive
same,Potency,[3],inactive
same,Potency,[14],inactive
same,Potency,[17],inactive
same,Potency,[18],inactive
OCc1cccnc1,Potency,[1],inactive
same,Potency,[13],inactive
same,Potency,[3],inactive
same,Potency,[14],inactive
same,Potency,[15],inactive
same,Potency,[4],inactive
same,Potency,[16],inactive
same,Potency,[17],inactive
same,Potency,[19],inactive
CC(C)=CCC/C(C)=C/CC/C(C)=C/C(=O)OCC(=O)[C@@]1(O)CC[C@H]2[C@@H]3CCC4=CC(=O)C=C[C@]4(C)[C@H]3[C@@H](O)C[C@@]21C,Potency,[1],inactive
same,Potency,[2],13.3 µM (active)
same,Potency,[4],inactive
same,Potency,[16],inactive
same,Potency,[18],inactive
same,Potency,[19],inactive
same,Potency,[5],23.3 µM (active)
same,Potency,[7],18.5 µM (active)
same,Potency,[10],inactive
same,Potency,[11],inactive
Nc1c2ccccc2nc2ccccc12,Potency,[1],9.7 µM (active)
same,Potency,[3],12.3 µM (active)
same,Potency,[15],24.6 µM (active)
same,Potency,[4],15 µM (active)
same,Potency,[19],16.8 µM (active)
same,Potency,[5],4.14 µM (active)
same,Potency,[6],6.57 µM (active)
same,Potency,[7],3.29 µM (active)
same,Potency,[8],3.69 µM (active)
same,Potency,[9],3.69 µM (active)
same,Potency,[10],6.57 µM (active)
same,Potency,[11],3.29 µM (active)
same,Potency,[12],2.93 µM (active)
Fc1ccc(C(c2ccc(F)cc2)N2CCNCC2)cc1,Potency,[1],inactive
same,Potency,[13],inactive
same,Potency,[3],inactive
same,Potency,[14],inactive
same,Potency,[4],inactive
same,Potency,[16],inactive
same,Potency,[18],inactive
same,Potency,[19],inactive
O=c1[nH]sc2cc(Cl)ccc12,Potency,[1],0.217 µM (active)
same,Potency,[13],0.168 µM (active)
same,Potency,[2],0.001 µM (active)
same,Potency,[14],18.8 µM (active)
same,Potency,[15],13.8 µM (active)
same,Potency,[4],inactive
same,Potency,[17],inactive
same,Potency,[5],8.27 µM (active)
same,Potency,[7],9.27 µM (active)
same,Potency,[8],16.5 µM (active)
same,Potency,[9],10.4 µM (active)
same,Potency,[10],20.8 µM (active)
same,Potency,[11],20.8 µM (active)
O=C(O)c1ccccc1Nc1cc(Cl)ccc1C(=O)O,Potency,[1],11.9 µM (active)
same,Potency,[3],inactive
same,Potency,[14],inactive
same,Potency,[15],inactive
same,Potency,[4],inactive
same,Potency,[16],inactive
same,Potency,[17],inactive
same,Potency,[18],inactive
same,Potency,[19],11.6 µM (active)
